Assay results from PubChem BioAssay (Tox21).
Records with an inconclusive call do not appear. A call without a number means that no potency is given here. Calls of active or inactive are those of the source. Unless noted, calls follow the shape of the dose curve; as a rule, active = well fitted curve in the direction sought with a large enough effect in the repeat runs; inconclusive = weak or mixed curves; inactive = no such curve, though single readings can be large; an effect the other way counts as inactive or inconclusive.

Tests used:
[1] = target: Estrogen receptor beta (Homo sapiens) (UniProt Q92731); experiment: qHTS assay to identify small molecule agonists of the estrogen receptor beta (ER-beta) signaling pathway (AID 1259377; active = well fitted activation curve with a large enough effect in the signal ratio in the repeat runs, not every such curve was filed as active; the % refers to the signal ratio)
Estrogen receptor beta (Homo sapiens), sequence (Q92731 whole entry, looked up): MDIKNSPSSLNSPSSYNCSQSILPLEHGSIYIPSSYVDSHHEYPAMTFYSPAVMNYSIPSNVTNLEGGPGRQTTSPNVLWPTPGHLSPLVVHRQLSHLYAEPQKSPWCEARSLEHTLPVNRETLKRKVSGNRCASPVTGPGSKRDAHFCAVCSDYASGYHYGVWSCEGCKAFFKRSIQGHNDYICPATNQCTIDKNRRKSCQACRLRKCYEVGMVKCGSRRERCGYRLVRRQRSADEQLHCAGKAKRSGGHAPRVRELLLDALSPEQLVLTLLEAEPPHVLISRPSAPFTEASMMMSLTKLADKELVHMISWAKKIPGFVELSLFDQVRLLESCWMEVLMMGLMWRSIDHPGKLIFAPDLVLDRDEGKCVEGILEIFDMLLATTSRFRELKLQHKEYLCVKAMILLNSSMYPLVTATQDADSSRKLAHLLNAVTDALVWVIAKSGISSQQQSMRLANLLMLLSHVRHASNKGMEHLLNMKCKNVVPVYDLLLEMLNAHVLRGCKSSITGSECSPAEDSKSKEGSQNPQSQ
Procedure, shortened: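 HEK293T ER-beta-UAS-bla; 2% charcoal-stripped FBS; cells pre-incubated 6 hr, compound 16 hr, 37C/5% CO2; LiveBLAzer B/G FRET substrate 2 h RT; fluorescence intensity read.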

[2] = target: Estrogen receptor beta (Homo sapiens) (UniProt Q92731); experiment: qHTS assay to identify small molecule antagonists of the estrogen receptor beta (ER-beta) signaling pathway (AID 1259378; active = well fitted inhibition curve with a large enough effect in the signal ratio in the repeat runs, not every such curve was filed as active; the % refers to the signal ratio; also: potency is read from the fitted curve at half-maximal effect)
Procedure, shortened: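 ER-beta-UAS-bla HEK293T (GripTite) cells in 2% charcoal-stripped FBS medium were preincubated 6 hr at 37C, dosed with compound, then stimulated with 1 nM E2 (final) for 16 hr; beta-lactamase reporter read by B/G FRET fluorescence after 2 hr substrate loading.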

[3] = qHTS assay to identify small molecule agonists of the androgen receptor (AR) signaling pathway in the presence of an antagonist - cell viability counter screen (AID 1259379); also: nearly all actives have a fitted effect of over 25% in size; also: potency is read from the fitted curve at half-maximal effect
Procedure, shortened: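 Seed MDA-kb2 at 3,000 cells/well; incubate 5 hr, 37C, 0% CO2. Add nilutamide to 3.0uM final, then pin compounds at 15 concentrations. Incubate 16 hr. Add CellTiter-Fluor at 15 hr, read fluorescence after 1 hr.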

[4] = qHTS assay to identify small molecule antagonists of the estrogen receptor beta (ER-beta) signaling pathway - cell viability counter screen (AID 1259382); also: series mostly up to about 92 µM; nearly all actives have a fitted effect of over 55% in size
Procedure, shortened: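 In this multiplexed counter screen, cells were seeded at 2,000 per well in medium with 2% charcoal-stripped FBS and incubated 6 hr before compound and 1nM final E2 were added. Sixteen hours later, ATP-based luminescence reported viability.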

[5] = target: Estrogen receptor (Homo sapiens) (UniProt P03372); experiment: qHTS assay to identify small molecule agonists of the estrogen receptor alpha (ER-alpha) signaling pathway in the presence of an antagonist (AID 1259383; calls by dose curve; also: top concentration of the series differs between compounds; nearly all actives have a fitted effect of over 15% in size)
Estrogen receptor (Homo sapiens), sequence (P03372 whole entry, looked up): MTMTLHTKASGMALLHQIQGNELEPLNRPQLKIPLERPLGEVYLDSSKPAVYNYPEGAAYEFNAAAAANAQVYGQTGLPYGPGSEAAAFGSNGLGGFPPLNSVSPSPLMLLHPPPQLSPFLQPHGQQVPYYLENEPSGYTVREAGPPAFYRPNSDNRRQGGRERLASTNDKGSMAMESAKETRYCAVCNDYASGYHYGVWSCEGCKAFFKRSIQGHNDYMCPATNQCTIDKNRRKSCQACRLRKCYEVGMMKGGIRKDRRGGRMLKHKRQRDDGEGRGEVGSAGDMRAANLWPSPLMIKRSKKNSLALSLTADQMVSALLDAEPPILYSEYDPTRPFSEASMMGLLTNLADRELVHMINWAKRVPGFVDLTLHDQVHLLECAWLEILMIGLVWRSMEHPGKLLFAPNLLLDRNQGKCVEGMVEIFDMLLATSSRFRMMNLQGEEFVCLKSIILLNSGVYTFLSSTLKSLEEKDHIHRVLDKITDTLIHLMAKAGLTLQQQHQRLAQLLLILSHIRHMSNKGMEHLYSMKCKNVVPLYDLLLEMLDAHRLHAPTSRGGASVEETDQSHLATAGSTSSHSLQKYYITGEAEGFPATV
Procedure, shortened: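 Stably transfected VM7Luc4E2 reporter cells, kept 5 days in charcoal-stripped serum, received ICI-182,780 at 10.0nM final before compound addition. Following 22hr incubation at 37C and 5% CO2, luciferase signal was read by luminescence.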

[6] = qHTS assay to identify small molecule agonists or antagonists of the thyroid stimulating hormone receptor (TSHR) signaling pathway - wild type cell line counter screen (AID 1259384; calls by dose curve)
Procedure, shortened: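 Wild-type HEK293 cells were plated 18 h at 37 C/5% CO2, pin-dosed with compound plus Ro20-1724 medium, held 30 min at room temperature, then given cAMP-d2 and anti-cAMP-cryptate; fluorescence was read after 1 h. Fifteen concentrations, triplicate.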

[7] = qHTS assay to identify small molecule agonists of the estrogen receptor alpha (ER-alpha) signaling pathway in the presence of an antagonist - cell viability counter screen (AID 1259386);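 also: cells exposed to compounds for 22 h at 37 °C before the viability read; nearly all actives have a fitted effect of over 30% in size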; also: potency is read from the fitted curve at half-maximal effect
Procedure, shortened: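 Viability counter screen using VM7Luc4E2 (full-length ER-alpha, four ERE-luciferase). The cells were treated with compounds alongside ICI-182,780 10.0nM for 22hr, and live-cell protease fluorescence was quantified with CellTiter-Fluor.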

[8] = target: Progesterone receptor (Homo sapiens) (UniProt P06401); experiment: qHTS assay to identify small molecule agonists of the progesterone receptor (PR) signaling pathway (AID 1346784; calls by dose curve; also: nearly all actives have a fitted effect of over 30% in size; also: potency is read from the fitted curve at half-maximal effect)
Progesterone receptor (Homo sapiens), sequence (P06401 whole entry, looked up): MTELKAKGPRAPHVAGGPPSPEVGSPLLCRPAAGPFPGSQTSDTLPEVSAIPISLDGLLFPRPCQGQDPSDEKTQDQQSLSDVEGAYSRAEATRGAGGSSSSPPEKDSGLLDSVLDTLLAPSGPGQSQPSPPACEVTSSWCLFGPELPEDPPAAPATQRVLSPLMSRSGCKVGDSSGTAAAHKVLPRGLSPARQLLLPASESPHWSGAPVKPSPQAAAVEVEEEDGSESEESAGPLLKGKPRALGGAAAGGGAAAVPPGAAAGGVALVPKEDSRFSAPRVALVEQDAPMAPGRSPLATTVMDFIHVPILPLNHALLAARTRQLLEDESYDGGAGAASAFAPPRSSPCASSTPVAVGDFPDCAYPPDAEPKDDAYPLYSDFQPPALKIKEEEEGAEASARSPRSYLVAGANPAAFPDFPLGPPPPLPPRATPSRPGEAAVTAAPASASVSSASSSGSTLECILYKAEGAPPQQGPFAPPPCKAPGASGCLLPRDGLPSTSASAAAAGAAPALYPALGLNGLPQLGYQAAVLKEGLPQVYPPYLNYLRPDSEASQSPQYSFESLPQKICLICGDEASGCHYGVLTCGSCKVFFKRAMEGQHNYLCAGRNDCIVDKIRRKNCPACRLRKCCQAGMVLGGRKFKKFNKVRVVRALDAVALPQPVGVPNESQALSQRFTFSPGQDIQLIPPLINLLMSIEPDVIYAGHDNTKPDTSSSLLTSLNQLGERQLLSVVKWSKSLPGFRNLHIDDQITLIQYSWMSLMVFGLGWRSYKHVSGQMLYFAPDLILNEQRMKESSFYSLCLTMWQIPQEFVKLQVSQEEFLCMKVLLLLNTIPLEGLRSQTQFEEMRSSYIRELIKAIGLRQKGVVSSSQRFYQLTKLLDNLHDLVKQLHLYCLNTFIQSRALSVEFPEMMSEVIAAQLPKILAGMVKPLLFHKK
Procedure, shortened: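 Beta-lactamase reporter read-out: after 16 hr compound treatment at 37C and a further 2 hr at room temperature with LiveBLAzer B/G FRET substrate, fluorescence was measured in PR-UAS-bla HEK 293T cells grown in 2% charcoal-stripped serum.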

[9] = qHTS assay to identify small molecule agonists of the TGF-beta/Smad signaling pathway - cell viability counter screen (AID 1346829); also: top concentration of the series differs between compounds; nearly all actives have a fitted effect of over 45% in size
Procedure, shortened: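 SBE-bla HEK 293T cells plated overnight, compound exposure 5 hr at 37 C. Viability read in the same wells by CellTiter-Glo luminescence after 30 min at room temperature, following the beta-lactamase read.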

[10] = qHTS assay to identify small molecule agonists of the TGF-beta/Smad signaling pathway (AID 1346859; active = well fitted activation curve with a large enough effect in the signal ratio in the repeat runs, not every such curve was filed as active; the % refers to the signal ratio; also: series mostly up to about 77 µM)
Procedure, shortened: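 SBE-bla HEK 293T, 4,000 cells/well, plated o/n; cpd in DMSO, 5 hr, 37 C/5% CO2; B/G FRET substrate 2 hr RT; ex 405, em 460/530 nm.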

[11] = target: Thyrotropin-releasing hormone receptor (Homo sapiens) (UniProt P34981); experiment: qHTS assay to identify small molecule antagonists of the thyrotropin-releasing hormone receptor (TRHR) signaling pathway (AID 1346877; active = well fitted inhibition curve with a large enough effect in the repeat runs, not every such curve was filed as active; also: series mostly up to about 51 µM)
Thyrotropin-releasing hormone receptor (Homo sapiens), sequence (P34981 whole entry, looked up): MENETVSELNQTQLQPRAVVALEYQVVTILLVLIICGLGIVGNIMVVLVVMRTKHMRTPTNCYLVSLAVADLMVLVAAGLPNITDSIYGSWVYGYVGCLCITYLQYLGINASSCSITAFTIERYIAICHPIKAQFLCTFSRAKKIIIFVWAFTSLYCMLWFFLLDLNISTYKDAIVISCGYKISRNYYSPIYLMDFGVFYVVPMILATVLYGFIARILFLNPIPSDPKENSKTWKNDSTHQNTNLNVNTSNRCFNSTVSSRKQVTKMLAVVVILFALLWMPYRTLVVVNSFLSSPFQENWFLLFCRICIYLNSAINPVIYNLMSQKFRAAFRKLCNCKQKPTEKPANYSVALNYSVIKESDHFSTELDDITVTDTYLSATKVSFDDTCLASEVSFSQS
Procedure, shortened: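 Following an 18 h incubation at 37 °C and a 2 h calcium dye load, TRHR-HEK293 cells were exposed to compound (5 min, room temperature) and challenged with TRH, 1 nM final.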

[12] = target: Thyrotropin-releasing hormone receptor (Homo sapiens) (UniProt P34981); experiment: qHTS assay to identify small molecule agonists of the thyrotropin-releasing hormone receptor (TRHR) signaling pathway (AID 1346891; calls by dose curve; also: series mostly up to about 58 µM)
Procedure, shortened: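 Intracellular calcium rise, read as fluorescence every second for 3 min, served as the agonist signal in dye-loaded HEK293 cells expressing TRHR; each compound ran at 15 concentrations in triplicate.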

[13] = Human pregnane X receptor (PXR) small molecule agonists, qHTS cell viability counter screen (AID 1346977); also: nearly all actives have a fitted effect of over 50% in size; also: potency is read from the fitted curve at half-maximal effect
Procedure, shortened: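 PXR-Luc HepG2, 2,000 cells/well, 5% charcoal-stripped FBS; 5hr settle; cpd 24hr, 37C/5% CO2; CellTiter-Fluor at 23hr, read 1hr later (fluorescence).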

[14] = target: Thyrotropin receptor (Homo sapiens) (UniProt P16473); experiment: qHTS assay to identify small molecule antagonists of the thyroid stimulating hormone receptor (TSHR) signaling pathway (AID 1259385; calls by dose curve; also: nearly all actives have a fitted effect of over 20% in size; also: potency is read from the fitted curve at half-maximal effect)
Thyrotropin receptor (Homo sapiens), sequence (P16473 whole entry, looked up): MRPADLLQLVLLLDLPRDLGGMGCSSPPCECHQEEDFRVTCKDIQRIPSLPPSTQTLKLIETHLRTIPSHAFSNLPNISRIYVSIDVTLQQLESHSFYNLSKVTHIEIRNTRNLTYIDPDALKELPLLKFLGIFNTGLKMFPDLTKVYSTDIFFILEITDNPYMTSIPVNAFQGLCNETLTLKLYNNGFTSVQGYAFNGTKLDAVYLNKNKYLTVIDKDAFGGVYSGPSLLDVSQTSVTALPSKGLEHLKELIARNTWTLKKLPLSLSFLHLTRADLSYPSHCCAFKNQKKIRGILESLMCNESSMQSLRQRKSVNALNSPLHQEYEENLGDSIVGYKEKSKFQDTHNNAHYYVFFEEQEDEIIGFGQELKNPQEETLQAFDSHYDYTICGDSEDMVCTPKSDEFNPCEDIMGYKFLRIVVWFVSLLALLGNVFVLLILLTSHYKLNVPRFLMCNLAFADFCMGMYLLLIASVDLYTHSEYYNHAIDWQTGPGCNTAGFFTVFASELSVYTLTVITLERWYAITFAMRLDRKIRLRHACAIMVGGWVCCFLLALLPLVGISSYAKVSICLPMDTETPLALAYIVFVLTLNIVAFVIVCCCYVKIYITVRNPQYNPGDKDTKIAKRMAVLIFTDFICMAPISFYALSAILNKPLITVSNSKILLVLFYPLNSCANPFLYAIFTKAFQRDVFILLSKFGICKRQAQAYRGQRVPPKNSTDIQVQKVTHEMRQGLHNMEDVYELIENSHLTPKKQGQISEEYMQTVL
Procedure, shortened: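 TSHR-HEK293 cells were plated and held 18 h at 37C/5% CO2, then given compound plus Ro20-1724 and stimulated with TSH at 1.5 ng/mL final. After 30 min at room temperature, cAMP was detected with cAMP-d2/anti-cAMP-cryptate (1 h) by fluorescence.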

[15] = target: Progesterone receptor (Homo sapiens) (UniProt P06401); experiment: qHTS assay to identify small molecule antagonists of the progesterone receptor (PR) signaling pathway (AID 1346795; active = well fitted inhibition curve with a large enough effect in the signal ratio in the repeat runs, not every such curve was filed as active; the % refers to the signal ratio; also: potency is read from the fitted curve at half-maximal effect)
Procedure, shortened: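 Read-out is fluorescence from the LiveBLAzer B/G FRET substrate, cleaved by a UAS-controlled beta-lactamase in PR-UAS-bla HEK293T cells after 16 hr exposure to compound plus 1 nM promegestone (final), followed by 2 hr at room temperature.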

[16] = qHTS assay to identify small molecule antagonists of the progesterone receptor (PR) signaling pathway - cell viability counter screen (AID 1346798); also: nearly all actives have a fitted effect of over 50% in size; also: potency is read from the fitted curve at half-maximal effect
Procedure, shortened: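 HEK293T PR-UAS-bla, 2% charcoal-stripped FBS; 4 hr pre-plate; cpd + R5020, 16 h 37C; LiveBLAzer read first; then CellTiter-Glo 30 min RT, luminescence.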

[17] = qHTS assay to identify small molecule agonists of the progesterone receptor (PR) signaling pathway - cell viability counter screen (AID 1346799; calls by dose curve; also: nearly all actives have a fitted effect of over 45% in size; also: potency is read from the fitted curve at half-maximal effect)
Procedure, shortened: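 Luminescence from CellTiter-Glo, added after the beta-lactamase FRET read in the same wells, gave cytotoxicity in PR-UAS-bla HEK293T cells treated with compounds for 16 hr at 37C.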

[18] = qHTS assay to identify small molecule agonists of the estrogen receptor beta (ER-beta) signaling pathway - cell viability counter screen (AID 1259380); also: nearly all actives have a fitted effect of over 30% in size; also: potency is read from the fitted curve at half-maximal effect
Procedure, shortened: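 CellTiter-Glo read, 30 min RT, same wells as bla assay; cells ER-beta-UAS-bla HEK293T; 16 hr compound, 37C; medium 2% charcoal-stripped FBS.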

[19] = qHTS assay to identify small molecule antagonists of the TGF-beta/Smad signaling pathway - cell viability counter screen (AID 1346824); also: nearly all actives have a fitted effect of over 50% in size
Procedure, shortened: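 SBE-bla HEK 293T cells were plated overnight at 37 C, then given compounds in DMSO plus TGF-beta1 (added as 0.25 ng/mL solution) for 5 hr. After the bla read, CellTiter-Glo was added to the same wells and luminescence read after 30 min at room temperature.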

[20] = target: Androgen receptor (Homo sapiens) (UniProt P10275); experiment: qHTS assay to identify small molecule agonists of the androgen receptor (AR) signaling pathway in the presence of an antagonist (AID 1259381; calls by dose curve; also: nearly all actives have a fitted effect of over 15% in size; also: potency is read from the fitted curve at half-maximal effect)
Androgen receptor (Homo sapiens), sequence (P10275 whole entry, looked up): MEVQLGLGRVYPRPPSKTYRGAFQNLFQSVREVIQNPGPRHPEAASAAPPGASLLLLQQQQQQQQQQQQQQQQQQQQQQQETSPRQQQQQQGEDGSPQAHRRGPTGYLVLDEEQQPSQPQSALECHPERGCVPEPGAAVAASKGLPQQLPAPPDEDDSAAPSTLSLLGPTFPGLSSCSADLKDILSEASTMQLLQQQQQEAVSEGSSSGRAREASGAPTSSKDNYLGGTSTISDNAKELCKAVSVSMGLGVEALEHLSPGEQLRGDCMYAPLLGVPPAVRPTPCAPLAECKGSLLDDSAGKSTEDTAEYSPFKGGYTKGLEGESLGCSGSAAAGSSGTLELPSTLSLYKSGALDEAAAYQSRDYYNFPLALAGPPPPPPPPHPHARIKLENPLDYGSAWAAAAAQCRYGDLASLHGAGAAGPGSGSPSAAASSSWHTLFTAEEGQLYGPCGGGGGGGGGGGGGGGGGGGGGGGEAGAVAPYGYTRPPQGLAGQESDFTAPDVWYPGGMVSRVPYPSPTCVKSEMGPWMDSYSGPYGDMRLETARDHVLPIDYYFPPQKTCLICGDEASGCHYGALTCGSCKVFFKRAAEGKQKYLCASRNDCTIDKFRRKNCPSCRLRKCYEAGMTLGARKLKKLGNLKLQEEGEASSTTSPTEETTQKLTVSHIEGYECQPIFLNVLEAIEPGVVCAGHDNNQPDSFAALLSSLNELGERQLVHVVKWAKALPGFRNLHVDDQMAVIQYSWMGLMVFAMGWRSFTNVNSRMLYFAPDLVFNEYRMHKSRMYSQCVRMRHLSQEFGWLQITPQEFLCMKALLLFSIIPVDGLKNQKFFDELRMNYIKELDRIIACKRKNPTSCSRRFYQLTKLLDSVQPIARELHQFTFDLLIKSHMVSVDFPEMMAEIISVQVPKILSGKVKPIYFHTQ
Procedure, shortened: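 Test compounds at 15 concentrations were incubated for 16hr with MDA-kb2 reporter cells in presence of 3.0uM nilutamide (final). Signal: ONE-Glo luciferase luminescence.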

Compound	Potency [1]	Potency [2]	Potency [3]	Potency [4]	Potency [5]	outcome [6]	Potency [7]	Potency [8]	Potency [9]	outcome [10]	Potency [11]	Potency [12]	Potency [13]	Potency [14]	Potency [15]	Potency [16]	Potency [17]	Potency [18]	Potency [19]	Potency [20]
CC1(c2ccc(Oc3ccccc3)cc2)OC(=O)N(Nc2ccccc2)C1=O (centres undefined)	inactive	10.9 µM (active)	24.5 µM (active)	inactive	inactive	inactive	30.8 µM (active)	inactive	inactive	inactive	inactive	inactive	27.5 µM (active)	–	–	–	–	–	–	–
COc1cc(N)c(Cl)cc1C(=O)NC1CN2CCC1CC2 (centres undefined)	inactive	inactive	inactive	inactive	–	inactive	inactive	inactive	inactive	inactive	inactive	inactive	inactive	inactive	inactive	inactive	inactive	–	–	–
Cc1cc(C(F)(C(F)(F)F)C(F)(F)F)ccc1NC(=O)c1cccc(I)c1C(=O)NC(C)(C)CS(C)(=O)=O	inactive	inactive	inactive	–	inactive	inactive	inactive	–	inactive	inactive	inactive	inactive	inactive	inactive	–	inactive	inactive	19.4 µM (active)	–	–
CCCCCCCCCCCCCN1CC(C)OC(C)C1 (centres undefined)	inactive	inactive	inactive	inactive	inactive	–	inactive	inactive	inactive	inactive	inactive	inactive	inactive	inactive	inactive	inactive	inactive	–	inactive	–
ClCc1ccccc1CCl	inactive	inactive	61.1 µM (active)	inactive	inactive	inactive	inactive	inactive	inactive	inactive	inactive	inactive	inactive	inactive	inactive	inactive	inactive	–	inactive	–
CC(=O)OC1(c2ccccc2)CCN(CCc2ccccc2)CC1	inactive	inactive	70.3 µM (active)	inactive	–	inactive	–	inactive	inactive	inactive	inactive	inactive	–	inactive	inactive	inactive	inactive	–	inactive	–
CC(C)OC(=O)C(O)(c1ccc(Cl)cc1)c1ccc(Cl)cc1	inactive	30.6 µM (active)	inactive	inactive	inactive	inactive	inactive	–	inactive	inactive	inactive	inactive	–	inactive	–	inactive	–	–	inactive	–
Clc1ccc(C(Cl)(Cl)Cl)c(Cl)c1	inactive	inactive	inactive	–	–	inactive	inactive	–	inactive	inactive	inactive	inactive	inactive	–	inactive	48.9 µM (active)	–	–	–	–
Oc1cc(Cl)c(Cl)c(Cl)c1	inactive	14.6 µM (active)	–	–	inactive	inactive	–	–	–	inactive	inactive	inactive	51.7 µM (active)	inactive	13 µM (active)	inactive	–	–	inactive	inactive
O=[N+]([O-])c1ccc(Oc2ccc(C(F)(F)F)cc2[N+](=O)[O-])cc1	inactive	inactive	inactive	inactive	inactive	inactive	inactive	inactive	inactive	inactive	inactive	inactive	inactive	inactive	–	–	–	–	inactive	–
CCc1nn(C)c(C(=O)NCc2ccc(C(C)(C)C)cc2)c1Cl	inactive	24.3 µM (active)	0.306 µM (active)	–	inactive	inactive	–	–	–	inactive	inactive	inactive	10.9 µM (active)	61.1 µM (active)	–	–	54.5 µM (active)	54.5 µM (active)	–	–
CCc1cc(C)cc(CC)c1-c1c(OC(=O)C(C)(C)C)n2n(c1=O)CCOCC2	inactive	inactive	–	inactive	inactive	–	34.4 µM (active)	inactive	inactive	inactive	inactive	inactive	–	inactive	inactive	inactive	inactive	inactive	inactive	–
N#CC(Cl)Cl	inactive	–	inactive	inactive	–	inactive	inactive	5.3 µM (active)	inactive	inactive	inactive	inactive	inactive	inactive	inactive	inactive	inactive	inactive	inactive	47.3 µM (active)
